Among the test systems are SK-MEL-2 melanoma; EKVX NSCLC; SN12C renal; UO-31 renal; ACHN renal; CAKI-1 renal; A498 renal; CCRF-CEM leukemia; MOLT-4 leukemia; SR leukemia; RPMI-8226 leukemia; OVCAR-8 ovarian; OVCAR-5 ovarian; OVCAR-4 ovarian; SK-OV-3 ovarian; IGROV1 ovarian; OVCAR-3 ovarian; HS 578T breast; NCI/ADR-RES ovarian; TK-10 renal.
Assay in all cases: NCI-60 one-dose screen, 48 h (100 = growth as untreated, 0 = no growth, -100 = all killed)
Details in all cases: 10 µM unless noted

Compounds without any hit were thinned out: in the full panel of roughly 83,000, 20% have a hit.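 Treatment: one concentration, 48 hours, 96-well format. Scoring: percent growth, with anything below 10 considered active.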 Unmarked numbers belong to inactive results. The source made the active and inactive calls.

Turning to `CCCCC/C=C/CCC(=O)N[C@H]1[C@H](Oc2c3cc4cc2Oc2ccc(cc2Cl)[C@@H](O[C@@H]2O[C@H](CO)[C@@H](O)[C@H](O)[C@H]2NC(C)=O)[C@@H]2NC(=O)[C@H](NC(=O)[C@@H]4NC(=O)[C@H]4NC(=O)[C@@H](Cc5ccc(c(Cl)c5)O3)NC(=O)[C@@H](N)c3ccc(O)c(c3)Oc3cc(O)cc4c3)c3ccc(O)c(c3)-c3c(O[C@H]4O[C@H](CO)[C@@H](O)[C@H](O)[C@@H]4O)cc(O)cc3[C@H](C(=O)O)NC2=O)O[C@H](CO)[C@H](O)[C@@H]1O`, the growth was 112% in the test on SK-MEL-2 melanoma; 96.4% in the test on EKVX NSCLC; 94.7% in the test with SN12C renal; 82% in the test on UO-31 renal; 103% with ACHN renal; 84.1% with CAKI-1 renal. The growth in the test on A498 renal is 102%; with CCRF-CEM leukemia it was 113%; with MOLT-4 leukemia, 101%; in the test with SR leukemia, 95.5%; in the test with RPMI-8226 leukemia it was 120%; with OVCAR-8 ovarian it was 101%. The growth was 114% in the test with OVCAR-5 ovarian; 110% with OVCAR-4 ovarian; 111% with SK-OV-3 ovarian; 101% with IGROV1 ovarian; 104% with OVCAR-3 ovarian; 50.1% with HS 578T breast. Further, the growth in the test with NCI/ADR-RES ovarian is 96.5%.
With `COc1ccc(Nc2nc(Nc3cc(C)[nH]n3)c3cc(OC)c(OC)cc3n2)cc1`, the growth is -68.6% [20 µM] (active) in the test on SK-MEL-2 melanoma; -79.5% [20 µM] (active) with EKVX NSCLC; -90.4% [20 µM] (active) in the test on SN12C renal; -100% [20 µM] (active) in the test on UO-31 renal; -86.6% [20 µM] (active) in the test with TK-10 renal; -100% [20 µM] (active) in the test with ACHN renal. Besides, the growth in the test on CAKI-1 renal was -100% [20 µM] (active); with CCRF-CEM leukemia, -38.9% [20 µM] (active); in the test with MOLT-4 leukemia, -57.1% [20 µM] (active); in the test with SR leukemia it was 0.87% [20 µM] (active); in the test on RPMI-8226 leukemia it was -50.4% [20 µM] (active); in the test on OVCAR-8 ovarian, -31.2% [20 µM] (active). For the same compound, the growth in the test on OVCAR-5 ovarian was -98% [20 µM] (active); with OVCAR-4 ovarian, -83.9% [20 µM] (active); in the test with SK-OV-3 ovarian it was -96.2% [20 µM] (active); in the test on IGROV1 ovarian it was -88.8% [20 µM] (active); in the test with OVCAR-3 ovarian it was -63.1% [20 µM] (active); with HS 578T breast, -63.1% [20 µM] (active). In addition, the growth in the test with NCI/ADR-RES ovarian was -63.7% [20 µM] (active).
Consider `CCOC(=O)C1=C(c2ccccc2)N=C2N(c3ccccc3)N=C(C(C)=O)N2C1c1ccc(Br)cc1` (configuration not stated), for which the growth was 90.3% with SK-MEL-2 melanoma; 93.9% in the test on EKVX NSCLC; 90% in the test with SN12C renal; 72.7% in the test on UO-31 renal; 93.3% in the test with ACHN renal; 87.1% with CAKI-1 renal. The growth with A498 renal is 42.9%; in the test with CCRF-CEM leukemia, 87.7%; in the test with MOLT-4 leukemia, 93.6%; in the test with SR leukemia, 81.8%; in the test on RPMI-8226 leukemia, 77.8%; in the test with OVCAR-8 ovarian it was 93.9%. The growth with OVCAR-5 ovarian is 104%; with OVCAR-4 ovarian it was 104%; in the test on IGROV1 ovarian, 88%; with OVCAR-3 ovarian, 102%; in the test on HS 578T breast, 83.2%; in the test with NCI/ADR-RES ovarian, 103%.
Take `COC(=O)c1nc(-c2ccccc2)oc1S(=O)(=O)N1CCN(c2ccc(OC)cc2)CC1`: the growth is 106% in the test with SK-MEL-2 melanoma; 88.2% in the test with EKVX NSCLC; 85.4% with SN12C renal; 66.1% with UO-31 renal; 66.4% in the test on ACHN renal; 79.3% with CAKI-1 renal. The growth in the test with A498 renal is 121%; in the test on CCRF-CEM leukemia it was -11.9% (active); in the test with MOLT-4 leukemia it was 25.1%; in the test with SR leukemia, -1.38% (active); in the test on RPMI-8226 leukemia, 37.3%; in the test with OVCAR-8 ovarian it was 83.8%. The growth in the test with OVCAR-5 ovarian was 88.7%; in the test on OVCAR-4 ovarian, 88.7%; with SK-OV-3 ovarian it was 104%; with IGROV1 ovarian, 71.7%; with OVCAR-3 ovarian, 45.4%; with NCI/ADR-RES ovarian, 104%.
Regarding `CCN(CC)CCCNC(=O)c1c2c(n3ccccc13)C(=O)c1ncccc1C2=O`, the growth with SK-MEL-2 melanoma was -55.3% (active); in the test on EKVX NSCLC it was -84.5% (active); with SN12C renal, -56% (active); in the test with UO-31 renal, -19.8% (active); in the test with TK-10 renal, -0.124% (active); in the test on ACHN renal, -34.5% (active). Also, the growth with CAKI-1 renal was 11.8%; in the test with CCRF-CEM leukemia it was -36.2% (active); in the test with MOLT-4 leukemia it was -40.6% (active); with SR leukemia, -22.6% (active); with RPMI-8226 leukemia it was -23.8% (active); in the test with OVCAR-8 ovarian, -56.1% (active). Further, the growth in the test on OVCAR-5 ovarian was -8.93% (active); with OVCAR-4 ovarian it was -83.4% (active); in the test with SK-OV-3 ovarian, -41.4% (active); in the test with IGROV1 ovarian, -40.3% (active); in the test with OVCAR-3 ovarian, -39.5% (active); in the test on HS 578T breast it was 37.5%. In the test on NCI/ADR-RES ovarian, the growth was 3.02% (active).
`c1ccc(Cn2cc3c(c2)-c2nc(Nc4ccccc4)ncc2CC3)cc1`: the growth in the test on SK-MEL-2 melanoma is 92.6% [100 µM]; in the test with EKVX NSCLC, 72.1% [100 µM]; with SN12C renal, 87.8% [100 µM]; in the test on UO-31 renal it was 93% [100 µM]; with TK-10 renal it was 72.8% [100 µM]; with ACHN renal, 81.8% [100 µM]. Also, the growth is 59.2% [100 µM] with CAKI-1 renal; 2.85% [100 µM] (active) in the test with CCRF-CEM leukemia; 107% [100 µM] in the test with MOLT-4 leukemia; 114% [100 µM] in the test on SR leukemia; 88.2% [100 µM] in the test on RPMI-8226 leukemia; 67.5% [100 µM] in the test with OVCAR-8 ovarian. Also, the growth with OVCAR-5 ovarian is 82.8% [100 µM]; in the test on OVCAR-4 ovarian, 63.3% [100 µM]; in the test on IGROV1 ovarian, 62.9% [100 µM]; in the test with OVCAR-3 ovarian, 85.9% [100 µM]; in the test on HS 578T breast, 68.9% [100 µM]; in the test with NCI/ADR-RES ovarian it was 83.9% [100 µM].
`CN1CCN(Cn2nc(-c3cc(Cl)cc(Cl)c3Cl)oc2=S)CC1`: the growth is 95.3% in the test with SK-MEL-2 melanoma; 102% in the test with EKVX NSCLC; 93.9% with SN12C renal; 138% in the test with UO-31 renal; 110% with TK-10 renal; 98.1% with ACHN renal. For the same compound, the growth with CAKI-1 renal is 59.5%; with CCRF-CEM leukemia it was 272%; in the test with MOLT-4 leukemia it was 122%; in the test on SR leukemia, 70.4%; in the test on RPMI-8226 leukemia it was 160%; with OVCAR-8 ovarian it was 96%. Also, the growth was 93.6% with OVCAR-5 ovarian; 92.8% in the test on OVCAR-4 ovarian; 97.8% in the test on IGROV1 ovarian; 99.2% in the test on OVCAR-3 ovarian; 99% in the test with NCI/ADR-RES ovarian.
For the compound `C=C(CNCCO)[C@@H]1CC[C@]2(CO)CC[C@]3(C)[C@H](CC[C@@H]4[C@@]5(C)CCC(NCCO)C(C)(C)[C@@H]5CC[C@]43C)[C@@H]12` (some centres not stated), the growth with SK-MEL-2 melanoma was 96.1%; in the test on EKVX NSCLC it was 82.4%; with SN12C renal, 89.1%; with UO-31 renal it was 65.2%; with ACHN renal it was 95.9%; in the test with CAKI-1 renal it was 72.2%. The growth was 75.3% in the test with A498 renal; 39.2% in the test with CCRF-CEM leukemia; 39.9% in the test on MOLT-4 leukemia; -22.9% (active) in the test on SR leukemia; 36.8% in the test with RPMI-8226 leukemia; 75.8% in the test on OVCAR-8 ovarian. Further, the growth was 90.6% in the test on OVCAR-5 ovarian; 77.1% in the test on OVCAR-4 ovarian; 94.6% in the test on SK-OV-3 ovarian; 80.4% in the test with IGROV1 ovarian; 80% with OVCAR-3 ovarian; 78.2% in the test with HS 578T breast. The growth in the test with NCI/ADR-RES ovarian was 95%.

For the origin of these results see PubChem BioAssay (NCI).
